Assay results reported in PubChem BioAssay (NCI).
About 83,000 compounds went through this panel and 20% of them were active in at least one assay; those are over-represented in the sample as a whole.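 In brief: 96-well plates, 48 h treatment, single concentration, percent growth endpoint.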 Unmarked numbers belong to inactive results. The source made the active and inactive calls. The calls were made as follows: active = growth percent below 10; inactive = the rest.

Key:
Experiment in all cases: NCI-60 one-dose screen, 48 h (100 = growth as untreated, 0 = no growth, -100 = all killed)
Conditions in all cases: 10 µM unless noted
[1] = system: NCI-H23 lung
[2] = system: NCI-H226 lung
[3] = system: NCI-H322M lung
[4] = system: HOP-62 NSCLC
[5] = system: NCI-H460 lung
[6] = system: NCI-H522 lung
[7] = system: A549/ATCC NSCLC
[8] = system: 786-0 renal
[9] = system: COLO 205 colon
[10] = system: DU-145 prostate
[11] = system: K-562 leukemia
[12] = system: MALME-3M melanoma
[13] = system: MDA-MB-231 breast
[14] = system: RXF 393 renal
[15] = system: SF-268 CNS
[16] = system: SF-295 CNS
[17] = system: SF-539 CNS
[18] = system: UACC-257 melanoma
[19] = system: M14 melanoma

SMILES | growth [1] | growth [2] | growth [3] | growth [4] | growth [5] | growth [6] | growth [7] | growth [8] | growth [9] | growth [10] | growth [11] | growth [12] | growth [13] | growth [14] | growth [15] | growth [16] | growth [17] | growth [18] | growth [19]
COc1cc2oc(-c3cccc(C(=O)N[C@@H](CC(C)C)C(=O)OC(C)(C)C)c3)cc(=O)c2c(OC)c1OC | 60.6% | 72.6% | 90.4% | 43.4% | 37.8% | 83.1% | 76% | 67.9% | 92.8% | 72.8% | 36.7% | 96.3% | 72.1% | 86.2% | 83.8% | 52.3% | 88.6% | 112% | 93.7%
CNC(=O)c1cc(Oc2ccc3nc(NC(=O)c4ccc(N5CCOCC5)c(C(F)(F)F)c4)sc3c2)ccn1 | 78.9% | 91.5% | 91.7% | 90.5% | 68.8% | 77.9% | 80.5% | 47.1% | 102% | 98.2% | 71.9% | 94.2% | 84.9% | -31.3% (active) | 92.8% | 26.5% | 68.3% | 96.2% | 85.9%
CC1=N[C@@H]2CN(C(=O)OC(C)(C)C)C[C@@H]2n2c1cc1ccccc1c2=O | 93.7% | 99.5% | 98.6% | 97.9% | 109% | 98.6% | 103% | 102% | 107% | 111% | 97.8% | 107% | 96.1% | 110% | 99.5% | 108% | 99.3% | 108% | 97.7%
O=S(=O)(Nc1ccc2c(c1)OCO2)c1ccc(-c2cnc(C3CC3)o2)cc1 | 42% | 55.9% | 64.5% | 43.3% | 23.5% | 34.4% | 43.8% | 46.2% | 35.3% | 44.6% | 12.3% | 46.2% | 46.2% | 34.9% | 53.6% | 9.2% (active) | 33% | 55% | 22.8%
N#Cc1cnc2ccc(-c3cnc(N)nc3)cc2c1N1CCc2cc(F)c(Cl)cc21 | 9.66% (active) | 9.54% (active) | 10% | 2.88% (active) | 7.28% (active) | 10.4% | 4.58% (active) | 3.11% (active) | 6.97% (active) | 13.3% | 12% | -11.6% (active) | 14.9% |  | 5.13% (active) | -8.96% (active) | -12.5% (active) | 8.92% (active) | 
Nc1ncc(-c2ccc(NS(=O)(=O)c3ccc(Cl)c(Cl)c3)cc2)[nH]1 | 95.9% | 87.3% | 97% | 113% | 93.6% | 92.7% | 92.5% | 93.8% | 109% | 103% | 89.7% | 85.3% | 91.2% | 95.4% | 75.1% | 90.8% | 88.1% | 87.7% | 95.5%
O=C(c1ccc(O)cc1)[C@@H]1CN[C@@]2(C(=O)Nc3ccccc32)[C@H]1c1ccc(F)cc1 | 94.5% | 96.2% | 99.7% | 99.5% | 111% | 96.6% | 108% | 110% | 116% | 111% | 88% | 98.5% | 93.6% |  | 97.7% | 101% | 93.7% | 114% | 
O=C1[C@H]2Cc3c([nH]c4ccccc34)[C@@H](c3c(Cl)cccc3Cl)N2C(=O)CN1C1CCN(CC2CCCCC2)CC1 | 94.5% | 86.1% | 94.7% | 93.3% | 63.6% | 101% | 94.3% | 83.2% | 105% | 48.9% | 9.76% (active) | 85.5% | 75% |  | 84.4% | 105% | 95.4% | 110% | 
CCNC(=O)N1CCc2cc(OC)c(OCCc3ccc(OC)nc3)cc2C1c1ccc(C)cc1C (stereo not drawn) | 13% | 33.2% | 38% | 21.8% | 1.74% (active) | -34% (active) | 4.74% (active) | 6.15% (active) | 7.67% (active) | 12% | 11% | 51.5% | 15% | 2.44% (active) | 20.7% | 7.92% (active) | 5.2% (active) | 41.9% | 12.9%
CCc1cccc2c3c(sc12)C(c1ccc(OC)cc1)C(C#N)=C(/N=C/c1ccc(Cl)cc1)O3 (stereo not drawn) | 19.9% | 41.2% | 55.1% | 33.8% | 11.5% | -40.4% (active) | 41.5% | 39.3% | -18.9% (active) | 18.8% | 11.1% | 48.3% | 40.3% | -11.4% (active) | 60% | 6.9% (active) | 1.2% (active) | 72% | 4.74% (active)
Nc1nc(-c2cccc([N+](=O)[O-])c2)c(N=Nc2cccc([N+](=O)[O-])c2)s1 | -25.6% (active) | 14.9% | 64.6% | 16.5% | 4.2% (active) | -12% (active) | 17.5% | -70.4% (active) | 106% | 56.7% | 81.9% | 52.4% | 19.5% | -64.5% (active) | 14.7% | 1.91% (active) | -26.4% (active) | 88.6% | 14.9%
CCNC(=O)N1CCc2cc(OC)c(OCCc3ccc(OC)nc3)cc2C1c1ccc(OC)cc1C (stereo not drawn) | 44.8% | 38.5% | 55.6% | 31% | 3.64% (active) | 19.4% | 30.4% | 22.9% | 29.3% | 40.6% | 20% | 49.5% | 52.8% | 24.7% | 32.9% | 18.2% | 22.6% | 47% | 29.7%
CCOP(=O)(OCC)OC[C@]12CCC(C)(C)C=C1[C@H]1CC[C@@H]3[C@@]4(C)CC[C@H](OP(=O)(OCC)OCC)C(C)(C)[C@@H]4CC[C@@]3(C)[C@]1(C)CC2 | -38.4% (active) | -72.3% (active) | 1.63% (active) | -38.3% (active) | -62.2% (active) | -59.1% (active) | -45.3% (active) | -59.7% (active) | -43.1% (active) | -70.2% (active) | 4.74% (active) | -12.8% (active) | -55.2% (active) |  | -59.7% (active) | -66.2% (active) | -84.1% (active) | -8.01% (active) | 
C#CC(=O)N(c1ccc(OC)cc1OC)C(C(=O)NCC(=O)OCC)c1cccs1 (stereo not drawn) | -54.7% (active) | 93.3% | 94.4% | 102% | 82.2% | -72.2% (active) | 94.4% | -75.2% (active) | 35% | 33.2% | 3.23% (active) | -61.8% (active) | 22.4% | 56.5% | -23.1% (active) | -67.9% (active) | -86% (active) | 86.6% | 80.9%
